# High-throughput results deposited in PubChem BioAssay by several laboratories.
# CYP2C9 inh: inhibitors of human CYP2C9; P11712; 96,000 compounds, 20% hits; inhibition, % at 5 µM; CYP2C9 Supersomes, luciferin-H conversion, luminescence;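 active = blocking of liver enzyme CYP2C9 beyond about 50% at 5 µM, limit read from the data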
# Target sequence (P11712 whole entry, looked up): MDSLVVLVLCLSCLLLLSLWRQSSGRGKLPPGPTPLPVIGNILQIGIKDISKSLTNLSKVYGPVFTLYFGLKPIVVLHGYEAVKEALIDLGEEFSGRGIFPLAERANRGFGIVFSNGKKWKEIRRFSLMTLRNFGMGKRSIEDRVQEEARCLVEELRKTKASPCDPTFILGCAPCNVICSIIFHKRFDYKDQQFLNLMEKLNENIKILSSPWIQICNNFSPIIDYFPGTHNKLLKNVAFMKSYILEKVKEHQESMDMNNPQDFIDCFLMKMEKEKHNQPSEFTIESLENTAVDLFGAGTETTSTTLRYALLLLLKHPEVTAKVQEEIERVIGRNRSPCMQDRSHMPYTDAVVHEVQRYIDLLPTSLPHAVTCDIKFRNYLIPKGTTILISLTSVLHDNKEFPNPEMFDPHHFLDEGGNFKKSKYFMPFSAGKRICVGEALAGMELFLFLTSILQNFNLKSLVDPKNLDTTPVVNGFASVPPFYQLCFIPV
# CYP2C9 activ: activators of human CYP2C9; P11712; recombinant CYP2C9, luciferin-H conversion, luminescence; stronger effect = higher value; factor 1 = untreated enzyme, 0 = blocked; activation factor at 5 µM; 96,000 compounds, 1.4% hits;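 active = activation factor of 2 or more for CYP2C9 at a 5 µM dose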;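 note: 0 = sulfaphenazole-blocked wells and 1 = vehicle-only wells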
# CYP2C19 inhib: blocks human cytochrome P450 2C19. P33261. CYP2C19 Supersomes, luciferin-H EGE luminescence, 30 min. inhibition, % at 5 µM. 96,000 compounds, 21% hits;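 active = CYP2C19 inhibition above a set limit at 5 µM in the primary screen, cut at about 50% in these data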;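 note: plate controls were negative control wells for no effect and 2.5 mM tranylcypromine positive control for full effect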
# Measles CPE: protection of cells from measles virus; Measles virus-infected cells, CPE protection, absorbance; protection (pct of control), % at 4 µM; 140,000 compounds, 1.5% hits; AID 841; in the data active = protection mostly above about 24%, no sharp cut-off; inactive = mostly below about 26%
# CYP2C19 activ: increases human CYP2C19 enzyme activity. P33261. recombinant CYP2C19, luciferin-H EGE luminescence; stronger effect = higher value; 0 = fully inhibited enzyme, 1 = untreated enzyme. activation factor at 5 µM. 96,000 tested, under 10 active. AID 1025;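 active = activation factor of at least 2 at 5 µM in the primary screen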;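 note: 0 = wells with 2.5 mM tranylcypromine and 1 = vehicle-only wells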
# * = called active by the depositor; / = no result given. Most compounds without a hit are left out; they make up all but 22% or so of the library.
SMILES,CYP2C9 inh,CYP2C9 activ,CYP2C19 inhib,Measles CPE,CYP2C19 activ
Cc1cccc(NC(=O)CCc2c(C)nc3ncnn3c2C)n1,-9,1.1,-9,14,1.1
CCOC(=O)N1CCN(c2nc(C)c3c(n2)CC(C)CC3=O)CC1 (stereo not drawn),52*,0.5,39,2,0.6
CC(C)OCC(O)CS(=O)Cc1ccccc1 (stereo not drawn),-12,1.1,10,16,0.9
Cc1ccc2c(c1)nnn2C1CCN(S(=O)(=O)c2ccc(C(=O)N(C)C)cc2)CC1,/,/,/,6,/
CCCCC(=O)Nc1nc(C)c(-c2csc(Nc3ccccc3OC)n2)s1,41,0.6,10,12,0.9
CCc1ccc(NC(=O)CNS(=O)(=O)c2c(C)noc2C)cc1,51*,0.5,37,4,0.6
COc1cccc(C2CC(c3cccs3)=NN2C(=O)CSC2=NN3CCCC(=O)N=C3S2)c1OC (stereo not drawn),83*,0.2,76*,18,0.2
COc1ccc(C2C(C#N)=C(N)OC3=C2C(=O)CCC3)cc1Cn1nc(C)c([N+](=O)[O-])c1C (stereo not drawn),44,0.6,25,8,0.8
O=C(CCc1nc(-c2ccccc2)no1)NCC1CCCO1 (stereo not drawn),-16,1.2,-8,2,1.1
COc1ccc(S(=O)(=O)n2nc(OC(=O)c3c(-c4ccccc4Cl)noc3C)cc2N)cc1,94*,0.1,38,14,0.6
CCOC(=O)CSc1nnc(CNc2cccc(Cl)c2)n1-c1ccccc1,27,0.7,56*,5,0.4
OCCn1c(SCCOc2ccccc2F)nc2ccccc21,52*,0.5,94*,1,0.1
Cc1nn(Cc2ccccc2Cl)c(C)c1NC(=O)CSc1n[nH]c(C)c1[N+](=O)[O-],/,/,/,5,/
C=CCNC(=O)/C(C#N)=C/c1c(C)nn(-c2ccccc2)c1Cl,/,/,/,2,/
Cc1noc(C)c1COc1ccc(C(=O)OCc2nnc(-c3ccc(Cl)cc3)o2)cc1,95*,0,79*,5,0.2
CCCCn1nnnc1SCC(=O)Nc1sc2c(c1C#N)CCCC2,28,0.7,20,17,0.8
COCCN(C(=O)CCC(=O)Nc1cccnc1)C(C(=O)NC1CCCCC1)c1ccccc1 (stereo not drawn),26,0.7,16,6,0.8
COc1ccc(OC)c(C2CC(=O)NC(SC)=C2C#N)c1 (stereo not drawn),64*,0.4,48,4,0.5
N#Cc1c(N)n(CCCN2CCOCC2)c2nc3ccccc3nc12,32,0.7,89*,16,0.1
Cc1cc(Nc2ccccc2F)n2ncnc2n1,4,1,-3,14,1
COc1cc(Cl)c(C)cc1NC(=O)COC(=O)c1cnc(C)cn1,19,0.8,57*,9,0.4
COc1ccc(-c2nnc(SCC(=O)Nc3cc(S(=O)(=O)N4CCCCC4)ccc3Cl)n2N)cc1,/,/,/,16,/
COc1ccc(/C(C)=N/OCC(=O)N2CC3(C)CC2CC(C)(C)C3)cc1 (stereo not drawn),/,/,/,6,/
CCOC(=O)c1cc(-c2ccc(N)cc2)sc1N,59*,0.4,54*,17,0.5
COc1cc(CN2CCN(c3ccccc3F)CC2)c([N+](=O)[O-])cc1OC,/,/,/,15,/
SMILES,CYP2C9 inh,CYP2C9 activ,CYP2C19 inhib,Measles CPE,CYP2C19 activ
Cc1oc(-c2ccccc2F)nc1CN1CCC(C(=O)NCCC2=CCCCC2)CC1,-127,2.3*,5,24*,1
CC(C(=O)NC1CCCC1)N(C(=O)c1snc(C(N)=O)c1N)c1ccc2c(c1)OCCO2 (stereo not drawn),50*,0.5,15,4,0.9
O=C(Cn1c(-c2ccccc2)noc1=O)Nc1ccc(S(=O)(=O)N2CCOCC2)cc1,73*,0.3,23,5,0.8
CNC(=O)CSc1nnc(-c2ccco2)n1-c1ccccc1OC,10,0.9,12,/,0.9
Cc1ccc(S(=O)(=O)NNC(=O)c2sc3nc(C)cc(C)c3c2-n2cccc2)cc1,99*,0,81*,5,0.2
N#Cc1ccc(COC(=O)c2ccc3c(=O)[nH]c(CN4CCOCC4)nc3c2)cc1,0,1,-14,9,1.1
COc1cc(NC(=O)Cc2c(C(=O)O)[nH]c3ccccc23)cc(OC)c1OC,23,0.8,20,8,0.8
COc1ccc(/C=N/NC(=O)C(=O)NCc2cccnc2)cc1OC,-2,1,-6,7,1.1
Cc1cc(C)c(OCCN2C(=O)NC(C)(C)C2=O)c(Cl)c1,36,0.6,96*,1,0
CC(C)Cn1c(-c2csc3ccccc23)n[nH]c1=S,34,0.7,78*,/,0.2
O=C(O)C(c1ccccc1)N1CCCC1 (stereo not drawn),/,/,/,22,/
CCSC1=C(C#N)C(c2ccc(Cl)cc2)C2=C(CCCC2=O)N1 (stereo not drawn),94*,0.1,94*,9,0.1
